Laboratory results published in PubChem BioAssay.
A number with no mark means an inactive call. How the calls were made is not given here.

Experiment: blockers of DNA damage checkpoint Chk1 activation – imaging, HeLa, hydroxyurea, phospho-Chk1 antibody, percent positive cells, primary screen (AID 1186)
Details: hydroxyurea-induced phospho-Chk1 immunofluorescence imaging, higher = more signal

With `O=C1c2ccccc2[C@](Cc2ccccc2I)(C(=O)NCc2ccccc2)[C@H](c2ccc(CO)cc2)N1C1CCCCC1` as the compound, how does the z-score read?
The z-score was -0.353.

With `COc1ccc(C(O)C2C=CC3C(=O)N(C)C(=O)C3N2N2CCCCC2)cc1` (stereo not given) as the compound, how does the z-score read?
The z-score was -1.52.

For `C=C1C2CC3C(=C4C(CO[C@@H]4[C@H]4CCCN4S(=O)(=O)c4ccccc4[N+](=O)[O-])C4C(=O)N(C)C(=O)C34)CC2C(=O)N1C` (stereo not given in full), which z-score is on record?
The z-score was -0.0718.

With `COCCOC(=O)N1C(=O)[C@@]2(c3cc(C#CC4=CCCCC4)ccc31)[C@H](c1ccc(O)cc1)N1[C@H](c3ccccc3)[C@H](c3ccccc3)OC(=O)[C@H]1[C@@H]2C(=O)Nc1nc2ccccc2s1` as the compound, how does the z-score read?
The z-score was 0.0256.

With `C[C@H]1C2=C3C(CC[C@H]4C(OCc5ccc(F)cc5C(F)(F)F)OC[C@](C)([C@@H]34)N(C(=O)OC(C)(C)C)C2)C(CO)C1CO` (stereo not given in full) as the compound, how does the z-score read?
Its z-score is 0.491.

With `COCCOC(=O)N1C(=O)[C@@]2(c3cc(C#CC4(O)CCCCCC4)ccc31)[C@H](C(=O)N1CCCCCCC1)[C@H]1C(=O)O[C@H](c3ccccc3)[C@H](c3ccccc3)N1[C@@H]2c1ccc(OCCO)cc1` as the compound, how does the z-score read?
The z-score was 0.331.

Which z-score does the source give for `COCCOC(=O)N1C(=O)[C@@]2(c3cc(C#CC4(O)CCCCCC4)ccc31)[C@H](C(N)=O)[C@H]1C(=O)O[C@H](c3ccccc3)[C@H](c3ccccc3)N1[C@@H]2c1ccccc1OCCO` here?
The z-score was 0.276.

Which z-score does the source give for `CC(=O)N1Cc2ccccc2C[C@]2(N=C(c3ccc(OCCCO)cc3)O[C@@H]2c2ccccc2)C1=O` here?
Its z-score is -0.151.

With `O=C1OCC=C[C@H]2OC34C=CCN(c5ccc(Cl)cc5)C(=O)[C@H]3N(CCCCCO)C(=O)[C@@H]4[C@@H]12` (stereo not given in full) as the compound, how does the z-score read?
Its z-score is -0.11.

For `C=C(C(=O)CC[C@H](OC(=O)c1cccnc1)c1cccc(OCCO)c1)C(C)C`, which z-score is on record?
The z-score was -0.556.

With `CC(C)C(O)C1C=CC2C(=O)N(C)C(=O)C2N1N(c1ccccc1)c1ccccc1` (stereo not given) as the compound, how does the z-score read?
The z-score was 0.307.

With `O=C1O[C@@H](c2ccccc2)[C@@H](c2ccccc2)N2[C@@H](c3ccc(O)cc3)[C@]3(C(=O)Nc4ccccc43)[C@@H](C(=O)Nc3nc4ccccc4s3)[C@H]12` as the compound, how does the z-score read?
The z-score was -0.193.

For `COC(=O)[C@@]1(Cc2ccc(OC)cc2)[C@H]2c3cc(C(=O)N(C)C)n(Cc4ccccc4)c3C[C@H]2CN1C(=O)c1ccccc1`, which z-score is on record?
The z-score was -0.342.

For `CC1CC/C=C\[C@H]2OC34C=CCN(CCN5CCOCC5)C(=O)[C@H]3N(CCO)C(=O)[C@@H]4C2C(=O)O1` (stereo not given in full), which z-score is on record?
The z-score was 0.0898.

With `COC(=O)[C@]1(CCS(=O)(=O)c2ccccc2)N=C(c2ccc(OCCCO)cc2)O[C@@H]1c1ccccc1CN=[N+]=[N-]` as the compound, how does the z-score read?
Its z-score is -0.375.

For `CC(C)(C)OC(=O)CC[C@]1(C(=O)O)N=C(c2ccc(OCCCO)cc2)O[C@H]1c1ccccc1`, which z-score is on record?
The z-score was -0.388.

Which z-score does the source give for `O=C1c2ccccc2[C@@]2(Cc3ccccc3N(C3CC3)C2=O)[C@H](c2ccc(CO)cc2)N1C1CCCCC1` here?
The z-score was 0.353.

With `COCCOC(=O)N1C(=O)[C@@]2(c3ccccc31)[C@H](c1ccc(OCCO)cc1)N1[C@H](c3ccccc3)[C@H](c3ccccc3)OC(=O)[C@H]1[C@@H]2C(=O)Nc1nc2ccccc2s1` as the compound, how does the z-score read?
The z-score was -0.0021.

Which z-score does the source give for `[N-]=[N+]=Nc1ccccc1C[C@@]1(C(=O)O)N=C(c2ccc(OCCCO)cc2)O[C@@H]1c1ccccc1` here?
Its z-score is 0.167.

With `CCCNC(=O)[C@@]1(c2ccc([N+](=O)[O-])cc2)CC(=O)N(C2CCCCC2)[C@@H]1c1ccc(CO)cc1I` as the compound, how does the z-score read?
Its z-score is -0.0439.

Which z-score does the source give for `COc1ccc([Si](C)(C)[C@H]2[C@H](CCn3cc([C@H](O)c4ccccc4)nn3)O[C@@]3(C(=O)N(Cc4ccc(N5CCOC5=O)cc4)c4ccccc43)[C@@H]2C)cc1` here?
The z-score was -0.138.

With `COCCCNC(=O)[C@@]1(Sc2ccc(C)cc2)CC(=O)N(Cc2cc(C(F)(F)F)cc(C(F)(F)F)c2)[C@@H]1c1ccc(CO)cc1` as the compound, how does the z-score read?
The z-score was 0.155.

For `C=CCC(OC(C)=O)[C@@H]1[C@@H](N(Cc2cc3ccccc3o2)C(=O)Cc2ccc(F)cc2)c2cc(OCCCO)ccc2N1C(=O)c1ccc2ccccc2n1` (stereo not given in full), which z-score is on record?
Its z-score is 0.702.

Which z-score does the source give for `CCCCC(=C=CC[C@@H](O)c1ccc(OCCO)cc1)C[C@@H](O)COCc1ccccc1` here?
The z-score was -0.263.

For `O=C1O[C@@H](c2ccccc2)[C@@H](c2ccccc2)N2[C@@H](c3ccc(O)cc3)[C@]3(C(=O)Nc4ccc(C#CCCO)cc43)[C@@H](C(=O)NC[C@H](O)c3ccccc3)[C@H]12`, which z-score is on record?
Its z-score is -0.101.

With `[N-]=[N+]=Nc1ccccc1[C@@H]1OC(c2ccc(OCCCO)cc2)=N[C@]1(CCS(=O)(=O)c1ccccc1)C(=O)NCCN1CCOCC1` as the compound, how does the z-score read?
Its z-score is 0.147.

With `COCCCNC(=O)[C@@H]1c2ccccc2C(=O)N(Cc2ccccc2C(F)(F)F)[C@H]1c1ccc(CO)cc1` as the compound, how does the z-score read?
The z-score was -0.477.

For `NC(=O)N1C(=O)C2C(C1=O)C1C=C(CCCO)C2C(c2cccs2)N1Cc1cc2c(cc1Br)OCO2` (stereo not given), which z-score is on record?
Its z-score is 0.164.

Which z-score does the source give for `CCOC(=O)C[C@H]1[C@H](OC(=O)c2ccccc2-c2ccccc2)[C@@H](NC(=O)CC(C)C)c2cc(OCCCO)ccc2N1C(=O)c1ccc2ccccc2n1` here?
Its z-score is 0.222.

For `CN1C(=O)C2C=CC(C(O)C3CCCCC3)N(N3CCCCC3)C2C1=O` (stereo not given), which z-score is on record?
The z-score was 0.796.

Which z-score does the source give for `CO[C@H]1O[C@H](CO)[C@@H](OC(=O)Nc2ccc(C(F)(F)F)cc2)[C@H](OC(=O)Nc2ccc3c(c2)OCO3)[C@H]1OC(=O)Nc1ccc2c(c1)OCO2` here?
The z-score was -0.318.

With `NCCCCCCNC(=O)[C@@H]1C[C@@H]2C(=O)N3CCC[C@H]3C(=O)N2[C@@H]1c1ccc(O)cc1` as the compound, how does the z-score read?
The z-score was 0.683.

With `COC(=O)C(CC#Cc1ccc2c(c1)[C@]1(C(=O)N2)[C@H](C(=O)O)[C@H]2C(=O)O[C@H](c3ccccc3)[C@H](c3ccccc3)N2[C@@H]1c1ccccc1OCCO)C(=O)OC` as the compound, how does the z-score read?
The z-score was -0.244.

For `CCOC(=O)[C@H]1C/C=C/C[C@H](C(=O)OCC)C(=O)O[C@H]2[C@@H](OC)O[C@H](CO)[C@@H](OC(=O)CCc3ccccc3)[C@@H]2OC1=O`, which z-score is on record?
The z-score was -0.0591.

For `C[C@]12C(=O)N(CCCCCCO)[C@@H]3C(=O)N(c4ccc(Cl)cc4)CC=CC31O[C@@H]1/C=C\CCCOC(=O)C12` (stereo not given in full), which z-score is on record?
Its z-score is -0.659.
